What is called cell viability is a read-out of living cells in per cent, often relative to untreated cells.

Counter-ions that a name gives are not always drawn.

One test has as its system MOLM14. The test is described as follows: cell viability relative to vehicle control; higher = less cytotoxic. The following applies: 10 µM; SRSF2 genotype: SRSF2 P95H/wt. A digest of the protocol:
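CRISPR-edited mutant clones and isogenic wild-type clones from four leukaemia lines were screened against Selleck bioactive, kinase and epigenetic probe libraries, with identity-inconsistent compounds excluded. Each compound was acoustically dispensed at a single 10 µM dose into 384-well plates holding 2000 cells in 50 µL medium per well. After 48 h the supernatant was removed and CellTiter-Glo luminescence was read. Viability was expressed as percent of the on-plate vehicle control and analysed in Genedata Screener.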
With `COc1ccc2c(c1)c(C1=C(c3c[nH]c4ccccc34)C(=O)NC1=O)cn2CCCN(C)C`, the cell viability amounted to 30.9%.

With `C[C@@H]1CC[C@]2(C(=O)O[C@@H]3O[C@H](CO)[C@@H](O)[C@H](O)[C@H]3O)CC[C@]3(C)C(=CC[C@@H]4[C@@]5(C)CC[C@H](O)[C@@](C)(CO)[C@@H]5CC[C@]43C)[C@@H]2[C@]1(C)O` [Pedunculoside], the cell viability turned out to be 107%.

Regarding `CCc1cc(Nc2nccc(-c3c(-c4ccc(OC)c(C(=O)Nc5c(F)cccc5F)c4)nc4ccccn34)n2)c(OC)cc1N1CCC(N2CCN(S(C)(=O)=O)CC2)CC1`, the cell viability is 105%.

Still in this test, the particulars now being: 10 µM; SRSF2 genotype: SRSF2 wt/wt.
Consider `NS(=O)(=O)c1cc2c(cc1Cl)N=CNS2(=O)=O` [Chlorothiazide], for which the cell viability is 97.8%.

Regarding `CC(C)CCCC(C)C1CCC2C3CCC4CC(O)CCC4(C)C3CCC12C` (stereo not drawn) [Dihydrocholesterol], the cell viability came out at 97.6%.

`CC(C)c1c(C(=O)Nc2ccccc2)c(-c2ccccc2)c(-c2ccc(F)cc2)n1CC[C@@H](O)C[C@@H](O)CC(=O)O` [Atorvastatin calcium (Lipitor)]: the cell viability is 91.5%.

Take `O=C1CCC(N2C(=O)c3ccccc3C2=O)C(=O)N1` (stereo not drawn) [Thalidomide]: the cell viability is 86.7%.

Consider `COc1ccc(C2=N[C@@H](c3ccc(Cl)cc3)[C@@H](c3ccc(Cl)cc3)N2C(=O)N2CCNC(=O)C2)c(OC(C)C)c1` [Nutlin-3], for which the cell viability came to 1.06%.

`CC1(C)C(O[C@@H]2OC[C@@H](O)[C@H](O)[C@H]2O)CC[C@]23CC24CC[C@]2(C)[C@@H]([C@@]5(C)CC[C@@H](C(C)(C)O)O5)[C@H](O)C[C@@]2(C)C4C[C@@H](O[C@@H]2O[C@H](CO)[C@@H](O)[C@H](O)[C@H]2O)C13` (stereo partly drawn) [Astragaloside IV]: the cell viability was 114%.

Regarding `COC(=O)N[C@H](C(=O)N[C@@H](Cc1ccccc1)[C@@H](O)CN(Cc1ccc(-c2ccccn2)cc1)NC(=O)[C@@H](NC(=O)OC)C(C)(C)C)C(C)(C)C` [Atazanavir sulfate], the cell viability is 104%.

For `CCCCCCCC/C=C\CCCCCCCC(=O)OCC` [Ethyl Oleate], the cell viability was 95%.

As for `O=CC[C@@H](O)[C@H](O)[C@H](O)CO` [2-Deoxy-D-glucose], the cell viability was determined as 101%.

Take `C[S+](CC[C@H](N)C(=O)[O-])C[C@H]1O[C@@H](n2cnc3c(N)ncnc32)[C@H](O)[C@@H]1O` (stereo partly drawn) [Ademetionine]: the cell viability was 111%.

As to `O=C1c2ccccc2C(=O)C1c1ccccc1` [Phenindione (Rectadione)], the cell viability is 106%.

Regarding `CNCC[C@@H](Oc1ccccc1C)c1ccccc1` [Atomoxetine HCl], the cell viability was determined as 106%.

As for `CCNC(=O)[C@@H]1CCCN1C(=O)[C@H](CCCN=C(N)N)NC(=O)[C@H](CC(C)C)NC(=O)[C@@H](CC(C)C)NC(=O)[C@H](Cc1ccc(O)cc1)NC(=O)[C@H](CO)NC(=O)[C@H](Cc1c[nH]c2ccccc12)NC(=O)[C@H](Cc1cnc[nH]1)NC(=O)[C@@H]1CCC(=O)N1` [S3718 Leuprolide Acetate.cdx], the cell viability amounted to 105%.

Regarding `Cc1onc(-c2c(F)cccc2Cl)c1C(=O)N[C@@H]1C(=O)N2[C@@H]1SC(C)(C)[C@@H]2C(=O)O` [Flucloxacillin sodium], the cell viability was 96.5%.

As to `CC(CCc1ccccc1)NCC(=O)c1ccc(O)c(C(N)=O)c1` (stereo not drawn) [Labetalone hydrochloride], the cell viability was determined as 104%.

On to `COc1cc(C(=O)N(CCCc2ccccc2)Cc2ccc(CC(=O)O)cc2)cc(OC)c1C`, for which the cell viability was 99.4%.

Take `O=C1N=C(O)NC1(c1ccccc1)c1ccccc1` [Phenytoin sodium (Dilantin)]: the cell viability came out at 102%.

Turning to `Cn1c(Nc2ccc(C(F)(F)F)cc2)nc2cc(Oc3ccnc(-c4ncc(C(F)(F)F)[nH]4)c3)ccc21`, the cell viability came out at 50.1%.

Turning to `CCc1cncnc1N1CCN(Cc2nc3ccc(C(F)(F)F)cc3[nH]2)CC1`, the cell viability was found to be 66.5%.

Take `N#Cc1cc(-c2n[nH]c(-c3ccncc3)n2)ccn1` [Topiroxostat]: the cell viability is 103%.

With `O=C1c2c(O)cc(O)cc2OC(c2ccc(O)c(O)c2)C1O` (stereo not drawn) [Taxifolin (Dihydroquercetin)], the cell viability was found to be 101%.

For the molecule `CC1(C)CCCC2(C)C1CCC1(C)OCCC12` (single isomer, unassigned; (-)) [(-)-Ambroxide], the cell viability worked out at 96.4%.

In the case of `CCOc1nc2cccc(C(=O)OC(C)OC(=O)OC3CCCCC3)c2n1Cc1ccc(-c2ccccc2-c2nn[nH]n2)cc1` (stereo not drawn) [Candesartan cilexetil (Atacand)], the cell viability came out at 87.1%.

Regarding `COc1cc2c(=O)c3c(O)c([C@@H]4O[C@H](CO[C@@H]5OC[C@](O)(CO)[C@H]5O)[C@@H](O)[C@H](O)[C@H]4O)c(O)cc3oc2cc1O` [Polygalaxanthone III], the cell viability is 98.4%.

Take `O=[N+]([O-])c1ccc2c(c1)S(=O)(=O)C=C2` [Stattic]: the cell viability was determined as 0.25%.

`CC(C)OC(=O)OCOP(=O)(CO[C@H](C)Cn1cnc2c(N)ncnc21)OCOC(=O)OC(C)C` [Tenofovir Disoproxil Fumarate]: the cell viability was determined as 28.4%.

For the molecule `CC(=O)OC(C)(C)CCC(=O)[C@](C)(O)[C@H]1[C@H](O)C[C@@]2(C)[C@@H]3CC=C4[C@@H](C[C@H](O)[C@@H](O)C4(C)C)[C@]3(C)C(=O)C[C@]12C` [Curcurbitacin IIA], the cell viability is 22.4%.

With `CC(C)NC[C@@H](C(=O)N1CCN(c2ncnc3c2[C@H](C)C[C@H]3O)CC1)c1ccc(Cl)cc1` [Ipatasertib (GDC-0068)], the cell viability stood at 56.6%.

Regarding `O=C1C(=Cc2cccnc2)C(=O)c2ccccc21`, the cell viability stood at 99.4%.

For `N[C@@H](CSC(c1ccccc1)(c1ccccc1)c1ccccc1)C(=O)O`, the cell viability is 2.73%.

Take `CC(C)=CC[C@@H](O)C1=CC(=O)c2c(O)ccc(O)c2C1=O` [Shikonin]: the cell viability worked out at 0.28%.

In the case of `C[C@H]1CN(C[C@H](Cc2ccccc2)C(=O)NCC(=O)O)CC[C@@]1(C)c1cccc(O)c1` [Alvimopan dihydrate], the cell viability is 103%.

For the molecule `CC(=O)O[C@H]1CC(=O)OC(C)(C)[C@@H]2CC(=O)[C@]3(C)[C@H](CC[C@@]4(C)[C@@H](c5ccoc5)OC(=O)[C@H]5O[C@]543)[C@@]12C` [Nomilin], the cell viability was determined as 104%.

Turning to `CC(C)(C)c1nc(-c2ccc(NC(=O)Nc3cccc(C(F)(F)F)c3)c3ccccc23)c2c(N)nccn12` [kira6], the cell viability was found to be 3.37%.

As to `COc1ccc2[nH]c([S+]([O-])Cc3ncc(C)c(OC)c3C)nc2c1` (stereo not drawn) [Omeprazole (Prilosec)], the cell viability was 95.8%.

Turning to `COc1ccc2cc([C@H](C)C(=O)O)ccc2c1` [Naproxen Sodium], the cell viability turned out to be 102%.

Take `C#C[C@]1(O)CC[C@H]2[C@@H]3CCC4=CCCC[C@@H]4[C@H]3C(=C)C[C@@]21CC` [Desogestrel]: the cell viability was 79.9%.

Turning to `COc1ccc2c(c1)c(C1=C(c3c[nH]c4ccccc34)C(=O)NC1=O)cn2CCCN(C)C`, the cell viability turned out to be 25.9%.

For the molecule `C[C@@H]1CC[C@]2(C(=O)O[C@@H]3O[C@H](CO)[C@@H](O)[C@H](O)[C@H]3O)CC[C@]3(C)C(=CC[C@@H]4[C@@]5(C)CC[C@H](O)[C@@](C)(CO)[C@@H]5CC[C@]43C)[C@@H]2[C@]1(C)O` [Pedunculoside], the cell viability came to 108%.

With `CCc1cc(Nc2nccc(-c3c(-c4ccc(OC)c(C(=O)Nc5c(F)cccc5F)c4)nc4ccccn34)n2)c(OC)cc1N1CCC(N2CCN(S(C)(=O)=O)CC2)CC1`, the cell viability was found to be 100%.

(Values after the supplement of paper PMC10981050.)
